# Experimental data as given in the supplement of paper PMC10849652.
# Of roughly 7,900 targets only a part is listed; those with a hit were picked by preference. About 0.6% of all pairs of compound and target were hits. Values without a mark were called inactive.
# Compound: Cc1ccc(-n2nc(C(C)(C)C)cc2NC(=O)Nc2ccc(OCCN3CCOCC3)c3ccccc23)cc1 [doramapimod]
# Experiment: log2 fold change, soluble protein after heating vs DMSO (PISA); higher = thermal stabilisation; K562 cells, 10 uM, 30 min; active = over 0.2 and 3.5 SD of the protein, either way, in both replicates (recomputed)
# Summary of the method: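 K562 cells at 2×10^6 cells/mL were treated for 30 min with 10 μM compound, and aliquots were heated for 3 min over 48°C-58°C before pooling. Extraction used PBS with 0.5% NP-40 at 4°C, and soluble protein was the supernatant after 21,000xg for 90 min, measured by TMTpro 16plex LC-MS/MS with channel sums equalised. Thermal stability values, relative to control samples and from duplicates, are log2 fold changes.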
# UniProt Q00537, sequence (Q00537 whole entry, looked up): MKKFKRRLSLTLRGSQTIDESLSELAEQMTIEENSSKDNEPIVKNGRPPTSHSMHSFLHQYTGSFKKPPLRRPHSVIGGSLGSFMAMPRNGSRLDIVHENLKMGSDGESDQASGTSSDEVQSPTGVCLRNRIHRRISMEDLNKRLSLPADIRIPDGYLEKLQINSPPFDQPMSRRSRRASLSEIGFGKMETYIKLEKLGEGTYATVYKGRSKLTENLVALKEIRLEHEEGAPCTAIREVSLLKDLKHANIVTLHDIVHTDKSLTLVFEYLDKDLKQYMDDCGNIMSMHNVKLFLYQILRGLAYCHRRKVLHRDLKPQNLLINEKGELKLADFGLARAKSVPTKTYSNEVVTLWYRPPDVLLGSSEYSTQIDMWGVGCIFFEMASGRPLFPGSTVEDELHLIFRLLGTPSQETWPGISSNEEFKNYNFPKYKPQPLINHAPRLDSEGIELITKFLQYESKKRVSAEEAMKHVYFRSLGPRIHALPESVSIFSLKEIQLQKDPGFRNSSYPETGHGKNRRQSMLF
# UniProt Q14746, sequence (Q14746 whole entry, looked up): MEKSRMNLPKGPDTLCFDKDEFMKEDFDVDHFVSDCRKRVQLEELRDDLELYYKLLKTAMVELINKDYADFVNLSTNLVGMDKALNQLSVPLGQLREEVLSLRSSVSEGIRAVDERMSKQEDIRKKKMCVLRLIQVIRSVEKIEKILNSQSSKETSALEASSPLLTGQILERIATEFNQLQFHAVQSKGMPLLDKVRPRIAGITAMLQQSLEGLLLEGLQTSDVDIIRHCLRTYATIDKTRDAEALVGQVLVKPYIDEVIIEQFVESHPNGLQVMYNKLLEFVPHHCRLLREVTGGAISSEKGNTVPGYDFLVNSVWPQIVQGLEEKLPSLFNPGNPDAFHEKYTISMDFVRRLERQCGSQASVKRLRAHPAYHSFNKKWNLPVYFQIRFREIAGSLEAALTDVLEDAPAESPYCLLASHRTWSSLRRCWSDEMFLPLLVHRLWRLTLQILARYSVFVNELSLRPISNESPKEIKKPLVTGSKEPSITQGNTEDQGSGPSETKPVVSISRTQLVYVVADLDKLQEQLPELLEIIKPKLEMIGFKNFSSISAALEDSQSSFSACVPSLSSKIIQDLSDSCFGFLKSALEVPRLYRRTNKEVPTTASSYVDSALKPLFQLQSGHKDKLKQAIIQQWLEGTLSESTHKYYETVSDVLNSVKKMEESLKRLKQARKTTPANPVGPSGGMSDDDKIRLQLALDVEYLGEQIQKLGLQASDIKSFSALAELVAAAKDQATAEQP
# UniProt Q9Y2V0, sequence (Q9Y2V0 whole entry, looked up): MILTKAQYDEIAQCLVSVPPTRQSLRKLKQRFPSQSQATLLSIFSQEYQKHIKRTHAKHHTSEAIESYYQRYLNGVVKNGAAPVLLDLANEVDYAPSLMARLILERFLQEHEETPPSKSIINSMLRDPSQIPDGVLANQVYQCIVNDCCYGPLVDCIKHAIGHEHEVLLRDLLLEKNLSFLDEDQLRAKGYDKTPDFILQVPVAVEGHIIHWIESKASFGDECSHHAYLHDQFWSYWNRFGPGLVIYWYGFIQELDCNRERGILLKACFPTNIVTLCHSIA
# UniProt Q14790, sequence (Q14790 whole entry, looked up): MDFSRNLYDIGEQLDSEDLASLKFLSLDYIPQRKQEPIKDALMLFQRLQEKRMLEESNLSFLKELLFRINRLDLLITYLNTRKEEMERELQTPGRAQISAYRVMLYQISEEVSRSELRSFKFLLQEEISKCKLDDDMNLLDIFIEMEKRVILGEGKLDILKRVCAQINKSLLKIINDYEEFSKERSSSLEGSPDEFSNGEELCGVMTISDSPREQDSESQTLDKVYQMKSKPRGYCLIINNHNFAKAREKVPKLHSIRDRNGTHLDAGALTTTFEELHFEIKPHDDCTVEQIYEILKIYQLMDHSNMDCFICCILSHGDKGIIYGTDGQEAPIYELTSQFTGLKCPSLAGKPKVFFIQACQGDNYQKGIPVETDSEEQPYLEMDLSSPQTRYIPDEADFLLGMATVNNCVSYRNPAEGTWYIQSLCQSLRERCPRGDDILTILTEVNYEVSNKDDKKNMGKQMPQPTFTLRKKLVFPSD
# UniProt P15954, sequence (P15954 whole entry, looked up): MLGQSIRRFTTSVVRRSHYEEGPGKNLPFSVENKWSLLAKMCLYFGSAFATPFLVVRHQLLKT
# UniProt P46527, sequence (P46527 whole entry, looked up): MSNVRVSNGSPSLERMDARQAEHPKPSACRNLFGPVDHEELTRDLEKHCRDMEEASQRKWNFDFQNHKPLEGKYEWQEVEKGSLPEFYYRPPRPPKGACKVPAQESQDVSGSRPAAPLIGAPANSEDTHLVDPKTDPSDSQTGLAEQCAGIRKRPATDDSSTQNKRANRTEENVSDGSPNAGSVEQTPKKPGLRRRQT
# UniProt Q2TAC2, sequence (Q2TAC2 whole entry, looked up): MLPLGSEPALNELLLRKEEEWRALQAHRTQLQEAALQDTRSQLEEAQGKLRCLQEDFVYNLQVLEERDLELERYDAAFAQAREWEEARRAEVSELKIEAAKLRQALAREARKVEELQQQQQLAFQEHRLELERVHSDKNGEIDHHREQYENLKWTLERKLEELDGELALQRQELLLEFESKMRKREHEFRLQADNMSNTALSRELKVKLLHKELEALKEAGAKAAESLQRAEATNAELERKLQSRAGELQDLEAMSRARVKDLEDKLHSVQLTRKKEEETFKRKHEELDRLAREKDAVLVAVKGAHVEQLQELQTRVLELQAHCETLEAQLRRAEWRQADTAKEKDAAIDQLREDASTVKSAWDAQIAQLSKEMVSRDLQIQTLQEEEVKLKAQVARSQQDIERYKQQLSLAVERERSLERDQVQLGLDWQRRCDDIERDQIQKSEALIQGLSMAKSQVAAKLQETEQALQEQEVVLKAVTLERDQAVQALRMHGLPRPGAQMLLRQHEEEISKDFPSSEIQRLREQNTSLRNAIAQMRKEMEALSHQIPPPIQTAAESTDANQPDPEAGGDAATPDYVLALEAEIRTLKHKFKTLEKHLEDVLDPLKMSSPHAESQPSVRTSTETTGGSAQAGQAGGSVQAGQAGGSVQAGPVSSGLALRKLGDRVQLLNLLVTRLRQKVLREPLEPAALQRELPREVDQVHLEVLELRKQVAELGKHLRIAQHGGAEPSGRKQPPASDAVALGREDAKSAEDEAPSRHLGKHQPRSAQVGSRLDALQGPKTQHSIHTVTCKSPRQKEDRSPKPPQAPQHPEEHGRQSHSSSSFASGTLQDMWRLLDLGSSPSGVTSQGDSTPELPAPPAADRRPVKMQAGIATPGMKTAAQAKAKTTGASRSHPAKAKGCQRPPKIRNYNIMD
# UniProt P24863, sequence (P24863 whole entry, looked up): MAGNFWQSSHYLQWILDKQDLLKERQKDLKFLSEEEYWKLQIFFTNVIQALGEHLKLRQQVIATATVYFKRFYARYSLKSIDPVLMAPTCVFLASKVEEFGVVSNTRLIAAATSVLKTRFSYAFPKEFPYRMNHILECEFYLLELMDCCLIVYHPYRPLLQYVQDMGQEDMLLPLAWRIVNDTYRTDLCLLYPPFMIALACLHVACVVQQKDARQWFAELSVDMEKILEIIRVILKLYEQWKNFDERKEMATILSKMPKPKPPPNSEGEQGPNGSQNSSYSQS
# UniProt Q5BKX5, sequence (Q5BKX5 whole entry, looked up): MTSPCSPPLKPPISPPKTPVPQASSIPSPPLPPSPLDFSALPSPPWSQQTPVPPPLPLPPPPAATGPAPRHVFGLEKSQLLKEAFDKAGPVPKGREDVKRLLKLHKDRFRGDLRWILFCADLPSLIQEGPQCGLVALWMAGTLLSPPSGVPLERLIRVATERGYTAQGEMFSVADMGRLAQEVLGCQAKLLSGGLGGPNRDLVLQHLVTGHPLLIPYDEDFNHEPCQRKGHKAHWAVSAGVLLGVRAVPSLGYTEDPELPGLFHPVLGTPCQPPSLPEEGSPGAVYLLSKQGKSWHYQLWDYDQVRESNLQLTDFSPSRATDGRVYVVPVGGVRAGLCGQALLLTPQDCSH
# UniProt Q7Z4R8, sequence (Q7Z4R8 whole entry, looked up): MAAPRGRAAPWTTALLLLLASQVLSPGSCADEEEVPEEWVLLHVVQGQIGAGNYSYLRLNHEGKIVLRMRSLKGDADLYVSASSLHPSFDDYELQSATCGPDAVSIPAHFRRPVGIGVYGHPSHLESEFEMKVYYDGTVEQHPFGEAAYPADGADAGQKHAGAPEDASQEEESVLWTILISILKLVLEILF
# UniProt Q00536, sequence (Q00536 whole entry, looked up): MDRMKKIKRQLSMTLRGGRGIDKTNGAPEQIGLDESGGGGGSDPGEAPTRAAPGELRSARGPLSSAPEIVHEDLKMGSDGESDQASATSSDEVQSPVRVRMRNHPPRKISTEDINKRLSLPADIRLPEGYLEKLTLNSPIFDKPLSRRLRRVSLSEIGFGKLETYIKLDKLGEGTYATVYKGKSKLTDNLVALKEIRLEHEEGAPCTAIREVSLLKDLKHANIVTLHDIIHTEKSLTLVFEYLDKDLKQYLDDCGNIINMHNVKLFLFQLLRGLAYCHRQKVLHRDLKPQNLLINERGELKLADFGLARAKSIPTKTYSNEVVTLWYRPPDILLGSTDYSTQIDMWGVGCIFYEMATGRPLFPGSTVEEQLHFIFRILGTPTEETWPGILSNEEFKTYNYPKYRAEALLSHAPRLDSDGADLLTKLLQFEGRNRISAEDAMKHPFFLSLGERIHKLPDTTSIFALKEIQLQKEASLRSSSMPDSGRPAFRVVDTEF
# UniProt O43529, sequence (O43529 whole entry, looked up): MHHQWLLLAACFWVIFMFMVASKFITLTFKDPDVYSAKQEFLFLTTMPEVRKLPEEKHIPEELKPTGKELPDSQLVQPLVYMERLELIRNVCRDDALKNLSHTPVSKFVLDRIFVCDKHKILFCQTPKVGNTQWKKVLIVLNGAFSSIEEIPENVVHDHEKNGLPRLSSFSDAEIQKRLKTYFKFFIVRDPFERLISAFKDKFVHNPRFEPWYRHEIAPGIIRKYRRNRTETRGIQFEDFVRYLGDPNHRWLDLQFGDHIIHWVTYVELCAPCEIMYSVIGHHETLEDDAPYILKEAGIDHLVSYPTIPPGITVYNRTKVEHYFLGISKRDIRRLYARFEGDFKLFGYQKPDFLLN
row,Target,log2 fold change
1,CASP8 isoform 9 (UniProt Q14790),0.072
2,COX7C (UniProt P15954),-0.072
3,CCDC57 (UniProt Q2TAC2),-0.035
4,CRTC2 (UniProt Q53ET0),0.062
5,COMMD1 (UniProt Q8N668),0.009
6,C15orf41 (UniProt Q9Y2V0),0.08
7,C6orf120 (UniProt Q7Z4R8),0.134
8,COG2 (UniProt Q14746),0
9,CAB39L (UniProt Q9H9S4),0.024
10,CHAF1A (UniProt Q13111),0.025
11,COPS3 isoform 2 (UniProt Q9UNS2),0.028
12,C19orf54 (UniProt Q5BKX5),-0.061
13,CAV2 (UniProt P51636),0.13
14,CMTM3 (UniProt Q96MX0),-0.065
15,COX7B (UniProt P24311),-0.067
16,CCNC (UniProt P24863),0.373 (active)

row,Target,log2 fold change
1,CDK17 isoform 2 (UniProt Q00537),0.028
2,CHST11 (UniProt Q9NPF2),0.087
3,CDK16 isoform 2 (UniProt Q00536),-0.022
4,CDK4 (UniProt P11802),0.079
5,CRLS1 (UniProt Q9UJA2),0.023
6,CDC42SE1 (UniProt Q9NRR8),-0.06
7,CHST10 (UniProt O43529),0.015
8,CDCA2 (UniProt Q69YH5),0.088
9,CENPE (UniProt Q02224),0.108
10,CEP128 (UniProt Q6ZU80),0.102
11,CLINT1 isoform 3 (UniProt Q14677),0.012
12,CDKN1B (UniProt P46527),-0.071
13,C1D (UniProt Q13901),-0.089
14,C22orf39 (UniProt Q6P5X5),0.072
15,CRTC1 isoform 2 (UniProt Q6UUV9),0.005
16,CLN5 (UniProt O75503),0.044
